Laboratory results reported in PubChem BioAssay (EPA / NIEHS).
Values joined by “and” are separate entries in the source; they are usually repeats but may differ in a detail not shown here. Equal entries are not always repeated. A structure can be active in one record and inactive in another. Active and inactive are the calls of the source. The calls were made as follows: active = hit-call score of the fitted dose curve at least 0.9, where 1 is the maximum; inactive = score below 0.9.

What was measured:
Conditions in all cases: mRNA level, 48 h; actives raise or lower the signal
[1] = read-out: Early growth response protein 1 (EGR1) transcription factor, EGR1 (gene 1958); assay: LTEA_HepaRG_EGR1: Life Technologies and Expression Analysis (LTEA) Assay for Early growth response protein 1 (EGR1) transcription factor using HepaRG (AID 2283490)
Procedure, shortened: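 Differentiated HepaRG cells in serum-free induction medium exposed 48 hours, duplicate, to 8 half-log concentrations up to 100 uM in 0.5% DMSO. EGR1 mRNA measured by TaqMan qRT-PCR, normalized to ACTB, GAPDH, POLR2A; bidirectional fit versus DMSO.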

[2] = read-out: Ezrin (EZR), EZR (gene 7430); assay: LTEA_HepaRG_EZR: Life Technologies and Expression Analysis (LTEA) Assay for Ezrin (EZR) using HepaRG (AID 2283491)
Procedure, shortened: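 Gain or loss of EZR mRNA is scored relative to 0.5% DMSO in human HepaRG cultures treated 48 h with test chemicals in duplicate, eight half-log concentrations from 100 uM.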

[3] = read-out: Cytochrome P450 3A7 (Homo sapiens) (UniProt P24462); assay: LTEA_HepaRG_CYP3A7: Life Technologies and Expression Analysis (LTEA) Assay for CYP3A7 using HepaRG (AID 2283492)
Procedure, shortened: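 qRT-PCR of CYP3A7 in HepaRG lysates after 48 h treatment; concentration-response (8 points, max 100 uM) analysed bidirectionally relative to 0.5% DMSO controls.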

CYP3A5 (gene 1577) = assay: LTEA_HepaRG_CYP3A5: Life Technologies and Expression Analysis (LTEA) Assay for CYP3A5 using HepaRG (AID 2283493)
Procedure, shortened: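 HepaRG plated 48 h, switched to serum-free induction medium, chemicals added 48 h (max 100 uM, half-log, 0.5% DMSO). RNA isolated; CYP3A5 by TaqMan qRT-PCR. Gain/loss vs DMSO.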

[4] = read-out: Fatty Acid-Binding Protein 1 (FABP1), FABP1 (gene 2168); assay: LTEA_HepaRG_FABP1: Life Technologies and Expression Analysis (LTEA) Assay for Fatty Acid-Binding Protein 1 (FABP1) using HepaRG (AID 2283494)
Procedure, shortened: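 Differentiated human HepaRG cells exposed 48 h in serum-free induction medium to eight half-log concentrations up to 100 uM (0.5% DMSO), duplicate. FABP1 mRNA by qRT-PCR, normalised to ACTB, GAPDH, POLR2A; bidirectional fitting against DMSO.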

[5] = read-out: Cytochrome P450 4A22 (Homo sapiens) (UniProt Q5TCH4); assay: LTEA_HepaRG_CYP4A22: Life Technologies and Expression Analysis (LTEA) Assay for Cytochrome P450 4A22 (CYP4A22) using HepaRG (AID 2283495)
Procedure, shortened: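 Concentration-response (8 points, max 100 uM, 0.5% DMSO) in human HepaRG liver cells after 48 h exposure. CYP4A22 mRNA by TaqMan qRT-PCR with housekeeping-gene normalization.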

[6] = read-out: Cytochrome P450 7A1 (Homo sapiens) (UniProt P22680); assay: LTEA_HepaRG_CYP7A1: Life Technologies and Expression Analysis (LTEA) Assay for Cytochrome P450 7A1 (CYP7A1) using HepaRG (AID 2283496)
Procedure, shortened: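 HepaRG cells plated 48 h, then switched to serum-free induction medium and exposed in duplicate for 48 h to 8-point half-log series from 100 uM in 0.5% DMSO. CYP7A1 mRNA by qRT-PCR (TaqMan), normalized to ACTB/GAPDH/POLR2A; bidirectional fit versus DMSO.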

[7] = read-out: Glutathione S-Transferase (GSTA2), GSTA2 (gene 2939); assay: LTEA_HepaRG_GSTA2: Life Technologies and Expression Analysis (LTEA) Assay for Glutathione S-Transferase (GSTA2) using HepaRG (AID 2283497)
Procedure, shortened: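 Differentiated human HepaRG cells were exposed in duplicate for 48 h in serum-free induction medium, 8 points from 100 uM top in half-log steps, 0.5% DMSO. GSTA2 mRNA was measured by TaqMan qRT-PCR, normalized to ACTB, GAPDH and POLR2A; bidirectional fit versus DMSO.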

[8] = read-out: Glutamate-cysteine ligase catalytic (GCLC), GCLC (gene 2729); assay: LTEA_HepaRG_GCLC: Life Technologies and Expression Analysis (LTEA) Assay for Glutamate-cysteine ligase catalytic (GCLC) using HepaRG (AID 2283498)
Procedure, shortened: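 Differentiated HepaRG cells exposed 48 h in serum-free induction medium, eight-point half-log series topping at 100 uM in 0.5% DMSO, duplicates. GCLC mRNA by qRT-PCR normalized to ACTB, GAPDH and POLR2A, fitted bidirectionally versus DMSO.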

[9] = read-out: growth arrest and DNA damage 45 (GADD45G), GADD45G (gene 10912); assay: LTEA_HepaRG_GADD45G: Life Technologies and Expression Analysis (LTEA) Assay for growth arrest and DNA damage 45 (GADD45G) using HepaRG (AID 2283499)
Procedure, shortened: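 Concentration-response in HepaRG: 48 h dosing, 0.5% DMSO, highest level 100 uM. GADD45G expression by qRT-PCR, normalised to endogenous controls; bidirectional fit to DMSO.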

[10] = read-out: Glutamate-cysteine ligase regulatory (GCLM), GCLM (gene 2730); assay: LTEA_HepaRG_GCLM: Life Technologies and Expression Analysis (LTEA) Assay for Glutamate-cysteine ligase regulatory (GCLM) using HepaRG (AID 2283500)
Procedure, shortened: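 Cells were plated, cultured 48 h, switched to serum-free induction medium, then dosed in duplicate for 48 h at eight half-log concentrations up to 100 uM. RNA was then profiled by qRT-PCR; gain or loss versus DMSO was fitted.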

[11] = read-out: Glutathione S-transferase M3 (GSTM3), GSTM3 (gene 2947); assay: LTEA_HepaRG_GSTM3: Life Technologies and Expression Analysis (LTEA) Assay for Glutathione S-transferase M3 (GSTM3) using HepaRG (AID 2283501)
Procedure, shortened: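 Expression of GSTM3 is determined by qRT-PCR in human liver HepaRG cells treated 48 h with an 8-point half-log range from 100 uM in 0.5% DMSO.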

[12] = read-out: Heat shock 70 kDa protein 1 (HSPA1A), gene 3303; assay: LTEA_HepaRG_HSPA1A: Life Technologies and Expression Analysis (LTEA) Assay for Heat shock 70 kDa protein 1 (HSPA1A) using HepaRG (AID 2283502)
Procedure, shortened: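 Readout is HSPA1A transcript level by microfluidic qRT-PCR, normalized to three housekeeping genes and analysed for gain or loss of signal relative to 0.5% DMSO. Human HepaRG cultures received test chemicals for 48 h at up to 100 uM.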

[13] = read-out: Hypoxia-inducible factor 1-alpha (Homo sapiens) (UniProt Q16665); assay: LTEA_HepaRG_HIF1A: Life Technologies and Expression Analysis (LTEA) Assay for Hypoxia-inducible factor 1 (HIF1A) Trancription factor using HepaRG (AID 2283503)
Procedure, shortened: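 Differentiated HepaRG cells in serum-free induction medium exposed 48 h, in duplicate, to 8-point half-log series from 100 uM in 0.5% DMSO. HIF1A mRNA measured by TaqMan qRT-PCR, normalized to ACTB/GAPDH/POLR2A, fitted bidirectionally versus DMSO.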

[14] = read-out: 3-Hydroxy-3-Methylglutaryl-CoA Synthase 2 (HMGCS2), HMGCS2 (gene 3158); assay: LTEA_HepaRG_HMGCS2: Life Technologies and Expression Analysis (LTEA) Assay for 3-Hydroxy-3-Methylglutaryl-CoA Synthase 2 (HMGCS2) using HepaRG (AID 2283504)
Procedure, shortened: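 This steatosis marker was read as HMGCS2 mRNA change in HepaRG cells treated 48 h with up to 100 uM chemical. Normalisation used housekeeping genes; activity in either direction was fitted relative to 0.5% DMSO vehicle.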

HGF (gene 3082) = assay: LTEA_HepaRG_HGF: Life Technologies and Expression Analysis (LTEA) Assay for Hepatocyte Growth Facto (HGF) using HepaRG (AID 2283505)
Procedure, shortened: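 Using HepaRG monolayers kept in 0.5% DMSO, chemicals were tested in duplicate over eight half-log concentrations from 100 uM for 48 h. Endpoint: HGF mRNA change relative to DMSO, normalized to ACTB/GAPDH/POLR2A.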

[15] = read-out: Insulin Like Growth Factor 1 (IGF1), IGF1 (gene 3479); assay: LTEA_HepaRG_IGF1: Life Technologies and Expression Analysis (LTEA) Assay for Insulin Like Growth Factor 1 (IGF1) using HepaRG (AID 2283506)
Procedure, shortened: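 HepaRG, plated 48 h, then switched to serum-free induction media; test chemical 8-pt half-log from 100 uM (0.5% DMSO), duplicate, 48 h. Lysis in RLT, TaqMan qRT-PCR, norm. ACTB/GAPDH/POLR2A. Bidirectional fit vs DMSO.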

[16] = read-out: Intercellular Adhesion Molecule 1 (ICAM1), ICAM1 (gene 3383); assay: LTEA_HepaRG_ICAM1: Life Technologies and Expression Analysis (LTEA) Assay for Intercellular Adhesion Molecule 1 (ICAM1) using HepaRG (AID 2283507)
Procedure, shortened: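 Using the human liver line HepaRG, compounds are tested in duplicate over 48 h at concentrations up to 100 uM. Expression is determined by TaqMan qRT-PCR, normalized to endogenous controls, and analysed relative to 0.5% DMSO vehicle.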

[17] = read-out: Insulin-like growth factor-binding protein 1 (IGFBP1), IGFBP1 (gene 3484); assay: LTEA_HepaRG_IGFBP1: Life Technologies and Expression Analysis (LTEA) Assay for Insulin-like growth factor-binding protein 1 (IGFBP1) using HepaRG (AID 2283508)
Procedure, shortened: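 HepaRG, 48 h, 8 conc. (max 100 uM, half-log), duplicates, 0.5% DMSO. Readout: TaqMan qRT-PCR, ACTB/GAPDH/POLR2A normalisation. Fit: bidirectional vs DMSO.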

[18] = read-out: Interleukin 6 (IL6), IL6 (gene 3569); assay: LTEA_HepaRG_IL6: Life Technologies and Expression Analysis (LTEA) Assay for Interleukin 6 (IL6) using HepaRG (AID 2283509)
Procedure, shortened: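 HepaRG cells exposed in duplicate for 48 h to eight half-log concentrations, top 100 uM, in 0.5% DMSO serum-free induction medium. mRNA measured by qRT-PCR, normalized to ACTB, GAPDH and POLR2A. Bidirectional fit versus DMSO.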

Measured: AC50

Sequence of Cytochrome P450 3A7 (Homo sapiens) (P24462 whole entry, looked up): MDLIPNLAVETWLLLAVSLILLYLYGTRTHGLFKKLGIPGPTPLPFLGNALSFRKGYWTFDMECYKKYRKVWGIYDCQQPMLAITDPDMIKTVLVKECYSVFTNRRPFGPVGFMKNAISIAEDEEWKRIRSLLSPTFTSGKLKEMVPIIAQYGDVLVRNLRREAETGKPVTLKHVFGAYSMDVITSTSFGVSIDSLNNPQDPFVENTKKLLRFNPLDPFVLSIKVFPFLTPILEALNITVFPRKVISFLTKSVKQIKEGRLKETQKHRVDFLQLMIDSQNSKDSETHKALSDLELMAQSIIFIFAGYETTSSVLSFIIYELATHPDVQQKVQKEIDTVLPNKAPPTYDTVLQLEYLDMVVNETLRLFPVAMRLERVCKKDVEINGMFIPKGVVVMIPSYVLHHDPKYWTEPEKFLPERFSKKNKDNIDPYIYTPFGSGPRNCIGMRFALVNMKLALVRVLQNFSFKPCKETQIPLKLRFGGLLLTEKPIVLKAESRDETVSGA
Sequence of Hypoxia-inducible factor 1-alpha (Homo sapiens) (Q16665 whole entry, looked up): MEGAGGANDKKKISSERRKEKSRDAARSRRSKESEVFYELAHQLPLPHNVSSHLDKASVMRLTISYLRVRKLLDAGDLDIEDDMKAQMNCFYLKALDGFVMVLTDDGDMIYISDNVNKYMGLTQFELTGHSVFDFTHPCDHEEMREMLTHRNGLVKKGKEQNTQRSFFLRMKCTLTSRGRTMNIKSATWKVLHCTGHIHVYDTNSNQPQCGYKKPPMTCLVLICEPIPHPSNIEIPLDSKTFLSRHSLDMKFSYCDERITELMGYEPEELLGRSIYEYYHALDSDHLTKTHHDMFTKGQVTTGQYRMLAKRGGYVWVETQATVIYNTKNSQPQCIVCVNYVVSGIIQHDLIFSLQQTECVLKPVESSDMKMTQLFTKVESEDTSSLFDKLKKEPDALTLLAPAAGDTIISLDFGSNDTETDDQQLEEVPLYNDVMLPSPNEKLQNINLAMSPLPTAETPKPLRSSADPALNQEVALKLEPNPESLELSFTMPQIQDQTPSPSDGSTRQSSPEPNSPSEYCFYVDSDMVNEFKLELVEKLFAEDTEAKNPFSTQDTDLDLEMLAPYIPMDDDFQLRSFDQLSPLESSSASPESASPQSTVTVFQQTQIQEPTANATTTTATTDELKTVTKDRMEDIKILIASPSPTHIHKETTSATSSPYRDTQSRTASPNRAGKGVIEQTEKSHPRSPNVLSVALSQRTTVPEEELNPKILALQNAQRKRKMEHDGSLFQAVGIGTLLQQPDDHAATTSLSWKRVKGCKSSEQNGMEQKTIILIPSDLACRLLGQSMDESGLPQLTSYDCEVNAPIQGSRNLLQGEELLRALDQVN

Oc1cc(Cl)ccc1Oc1ccc(Cl)cc1Cl
active: CYP3A5 (gene 1577) 51 µM | [4] 88.9 µM | [5] 51 µM and 76.4 µM | [6] 72.8 µM | [7] 83.7 µM | [9] 51 µM | [10] 89.6 µM | [13] 79 µM | [14] 82.8 µM | HGF (gene 3082) 51 µM | [15] 69 µM | [17] 71.9 µM | [18] 81.3 µM
inactive: [1] | [2] | [3] | CYP3A5 (gene 1577) | [4] | [5] | [6] | [7] | [8] | [9] | [10] | [11] | [12] | [13] | [14] | HGF (gene 3082) | [15] | [16] | [17] | [18]

O=C1c2ccccc2C(=O)N1SC(Cl)(Cl)Cl
inactive: [1] | [2] | [3] | CYP3A5 (gene 1577) | [4] | [5] | [6] | [7] | [8] | [9] | [10] | [11] | [12] | [13] | [14] | HGF (gene 3082) | [15] | [16] | [17] | [18]

CN1CSC(=S)N(C)C1
inactive: [1] | [2] | [3] | CYP3A5 (gene 1577) | [4] | [5] | [6] | [7] | [8] | [9] | [10] | [11] | [12] | [13] | [14] | HGF (gene 3082) | [15] | [16] | [17] | [18]
